Test results from PubChem BioAssay (NCI).
About 83,000 compounds went through this panel and 20% of them were active in at least one assay; those are over-represented in the sample as a whole.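 In brief: 96-well plates, 48 h treatment, single concentration, percent growth endpoint.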 Values without a mark were called inactive. Active and inactive are the calls of the source. The calls were made as follows: active = growth percent below 10; inactive = the rest.

System: SW-620 colon
Experiment: NCI-60 one-dose screen, 48 h (100 = growth as untreated, 0 = no growth, -100 = all killed)
Conditions: 10 µM unless noted

Row | SMILES | growth
1 | COc1cc(-c2csc(NC(=O)Nc3ccc(C(F)(F)F)cc3)n2)cc(OC)c1OC | 14.8%
2 | Cc1c(Cl)cccc1NC(=O)c1sc2nc3c(cc2c1N)COCC3 | 22.8%
3 | CCN(CC)CC#CCOC(=O)[C@]1(C)CCC[C@]2(C)[C@H]3C[C@H]4C(C(C)C)=C[C@]3(CC[C@H]21)[C@@H]1C(=O)CCC(=O)[C@@H]14 | 55.1%
4 | CC(C)(C)c1nn(-c2ccccc2)c2c1COCN2Cc1ccc(Cl)cc1 | 82.9%
5 | O=C(Nc1nc2ccc(C(F)(F)F)cc2s1)c1cc(Cl)ccc1O | 12.8%

System: MCF7 breast
Experiment: as above
Conditions: 10 µM unless noted

Row | SMILES | growth
6 | CC(=O)Oc1c2c(nc3c1c1ccccc1n3Cc1ccccc1)-c1ccccc1C2 | 51.1%
7 | C/C(=C\c1cnc(C)s1)[C@@H]1C[C@@H]2O[C@@H]2CCC[C@H](C)[C@H](O)[C@@H](C)C(=O)C(C)(C)[C@@H](O)CC(=O)O1 | 17.1%
8 | OCCNc1nc(NCCO)nc(Nc2ccc(C3=NN(c4cc(Cl)cc(Cl)c4)C(c4ccc(C(F)(F)F)cc4)C3)cc2)n1 (stereo unspecified) | 10.7%
9 | CCOCCc1c(O)nc(SC)[nH]c1=O | 99.7%
10 | CN(C)[C@@H]1C(=O)C(C(N)=O)=C(O)[C@@]2(O)C(=O)C3=C(O)c4c(O)cc(CN5CCc6ccccc6C5)c(Cl)c4C[C@H]3C[C@@H]12 | -68.8% (active)
11 | CCCCn1c(=O)c(/C=C/C(=O)/C=C/c2cc3ccccc3n(CCCC)c2=O)cc2ccccc21 | -0.486% (active)
12 | CCOC(=O)c1c(C)nc2c(c1N)CC(=O)N2CCc1ccccc1 | 11.8%
13 | C#CCOC(=O)[C@]1(C)CCC[C@]2(C)[C@H]3C[C@H]4C(C(C)C)=C[C@]3(CC[C@H]21)[C@@H]1C(=O)CCC(=O)[C@@H]14 | 83.2%
14 | C/C(=N/Nc1nc2ccccc2n1C)c1ccccn1 | 3.47% (active)
15 | C#C[C@@]1(O)[C@@H](CO)O[C@@H](n2cc(-c3ccco3)c3c(N)ncnc32)[C@@H]1O | 13.9%
16 | CC(=O)c1ccc(NC(=O)CSc2nnc(-c3cc(-c4ccc(Cl)cc4)nc4ccccc34)o2)cc1 | 55.8%
17 | N#Cc1ccc(Oc2ccc3ccc(=O)oc3c2)cc1 | 97.3%
18 | C=C(C)[C@@H]1CC[C@]2(C(=O)O)CC[C@]3(C)[C@H](CC[C@@H]4[C@@]5(C)C[C@@H](CC#Cc6ccc(Cl)cc6)C(=O)C(C)(C)[C@@H]5CC[C@]43C)[C@@H]12 | 36.3%
19 | CN1CCN(S(=O)(=O)O[C@@H]2C(=O)N(c3cc4c5ccccc5ccc4c4ccccc34)[C@H]2c2ccc(F)cn2)CC1 | 87.4%
20 | Cc1cc(C)c2nc(Nc3nc(C)c(C)c(=O)[nH]3)nc(C)c2c1 | 3.09% (active)
21 | COC(=O)c1nc(-c2ccccc2)oc1S(=O)(=O)n1nc(C)cc1N | 60.2%
22 | COc1ccc2cc(/C=C3\N=C(c4cc(OC)c(OC)c(OC)c4)OC3=O)c(OC)nc2c1 | 99.8%
23 | O=C(CSC(=S)N1CCCCC1)Nc1ccccc1 | 99.8%
24 | COc1cc(NC(=O)c2cc(O)c(C/C=C(\C)CCC=C(C)C)c(O)c2)cc2c1O[C@]1(C)CC[C@@H](O)C(C)(C)[C@H]1C2 | 8.42% (active)
25 | CCN1CCC[C@H]1c1cc(O)c2c(c1OC)C[C@H]1C[C@H]3[C@H](N)C(=O)C(C(N)=O)=C(O)[C@@]3(O)C(=O)C1=C2O | 0.852% (active)
26 | O=c1c2ccccc2oc2ccc(OCCCCCCN3CCCCCC3)cc12 | 28.9%
27 | NCCN1CCNCC1 | 96.6%
28 | C=C(C)[C@@H]1CC[C@]2(C(=O)OCCOCCOCC[P+](c3ccccc3)(c3ccccc3)c3ccccc3)CC[C@]3(C)[C@H](CC[C@@H]4[C@@]5(C)CC[C@H](C)C(C)(C)[C@@H]5CC[C@]43C)[C@@H]12 | -77% (active)
29 | O=C1CCC23OC(C(O)c4ccccc4N12)C1C(Br)=NOC13 (stereo unspecified) | 96.5%
30 | CCOC(=O)c1c(C)nc2c(c1N)/C(=C/c1ccccn1)C(=O)N2Cc1ccccc1 | 2.76% (active)
31 | C[C@H]1[C@H](C)CC[C@]2(C(=O)OCCCC[P+](c3ccccc3)(c3ccccc3)c3ccccc3)CC[C@]3(C)C(=CC[C@@H]4[C@@]5(C)CC[C@H](OC(=O)C(Cl)Cl)C(C)(C)[C@@H]5CC[C@]43C)[C@H]12 | -38.1% (active)
